According to article PMC7862700, “An all-to-all approach to the identification of sequence-specific readers for epigenetic DNA modifications on cytosine”:

Key:
Assay in all cases: DAPPL (digital affinity profiling via proximity ligation, sequencing); 10 mM Tris-HCl pH 7.5, 50 mM NaCl, 1 mM DTT, 4% glycerol, room temperature, 30 min; GST-TFs on glutathione beads, 16-mer random dsDNA library, 0.1% formaldehyde crosslink after washing; high values mean tight binding
FLI1 = target: T1, FLI1 (Homo sapiens, UniProt Q01543 1-452); details: protein: recombinant; tags: N-terminal GST; dsDNA, one strand shown
T1 sequence: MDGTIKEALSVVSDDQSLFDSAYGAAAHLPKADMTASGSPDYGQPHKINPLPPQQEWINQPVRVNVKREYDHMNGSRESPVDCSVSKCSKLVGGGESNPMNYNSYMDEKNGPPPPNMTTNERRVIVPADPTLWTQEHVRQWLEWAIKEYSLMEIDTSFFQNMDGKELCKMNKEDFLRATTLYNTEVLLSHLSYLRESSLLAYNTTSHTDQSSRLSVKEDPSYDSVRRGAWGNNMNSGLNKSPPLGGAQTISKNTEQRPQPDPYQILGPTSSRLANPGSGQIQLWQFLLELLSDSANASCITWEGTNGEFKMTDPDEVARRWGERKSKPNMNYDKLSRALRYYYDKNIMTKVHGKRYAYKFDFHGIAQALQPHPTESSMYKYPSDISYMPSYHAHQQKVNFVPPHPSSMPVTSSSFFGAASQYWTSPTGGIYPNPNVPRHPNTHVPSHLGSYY
Procedure, shortened: (§1)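 The binding signal reported is, for every hexamer, its read frequency for a factor over its read frequency for the tag-only sample. Reads came from pools of yeast-expressed, GST-fused human transcription factors on glutathione beads, barcoded with DNA and mixed with that sample, which were incubated with 200 nmole of a random double-stranded 16-mer DNA library in Tris/NaCl/DTT/glycerol buffer at room temperature for 30 min. After washing, the pools were crosslinked with 0.1% formaldehyde, proximity-ligated with BsaI/T4 ligase for 1 h at 37 °C, PCR-amplified and sequenced on an Illumina NextSeq500.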

ELK1 = target: T2, ELK1 (Homo sapiens, UniProt P19419 1-428); details: protein: recombinant; tags: N-terminal GST; dsDNA, one strand shown
T2 sequence: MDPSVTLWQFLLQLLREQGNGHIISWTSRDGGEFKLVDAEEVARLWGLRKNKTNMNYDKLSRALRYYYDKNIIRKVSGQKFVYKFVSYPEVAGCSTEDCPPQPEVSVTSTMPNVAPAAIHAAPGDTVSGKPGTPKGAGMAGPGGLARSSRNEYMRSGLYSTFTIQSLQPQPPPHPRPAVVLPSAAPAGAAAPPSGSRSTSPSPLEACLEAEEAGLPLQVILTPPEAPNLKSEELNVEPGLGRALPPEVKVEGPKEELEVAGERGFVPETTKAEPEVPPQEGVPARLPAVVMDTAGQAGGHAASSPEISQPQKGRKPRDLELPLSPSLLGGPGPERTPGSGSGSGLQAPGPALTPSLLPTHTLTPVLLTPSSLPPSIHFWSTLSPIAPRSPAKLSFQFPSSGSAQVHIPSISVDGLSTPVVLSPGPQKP
Procedure, shortened: as §1

ERG = target: T3, ERG (Homo sapiens, UniProt P11308 1-479); details: protein: recombinant; tags: N-terminal GST; dsDNA, one strand shown
T3 sequence: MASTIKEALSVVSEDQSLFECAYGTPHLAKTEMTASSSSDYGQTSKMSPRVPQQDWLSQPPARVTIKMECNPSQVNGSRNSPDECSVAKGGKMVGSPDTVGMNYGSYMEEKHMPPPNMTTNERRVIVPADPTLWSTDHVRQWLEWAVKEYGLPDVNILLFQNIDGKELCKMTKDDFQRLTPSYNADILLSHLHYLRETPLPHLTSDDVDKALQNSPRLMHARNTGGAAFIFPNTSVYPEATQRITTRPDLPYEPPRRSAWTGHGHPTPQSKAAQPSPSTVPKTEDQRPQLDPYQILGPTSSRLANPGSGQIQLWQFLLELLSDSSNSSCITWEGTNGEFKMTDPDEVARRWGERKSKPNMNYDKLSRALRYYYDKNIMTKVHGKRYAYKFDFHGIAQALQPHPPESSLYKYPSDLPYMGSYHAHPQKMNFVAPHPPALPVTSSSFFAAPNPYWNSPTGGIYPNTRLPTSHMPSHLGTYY
Procedure, shortened: as §1

ELF1 = ELF1 (Homo sapiens, UniProt P32519 1-619); details: protein: recombinant; tags: N-terminal GST; dsDNA, one strand shown
Chain of ELF1 (P32519 whole entry): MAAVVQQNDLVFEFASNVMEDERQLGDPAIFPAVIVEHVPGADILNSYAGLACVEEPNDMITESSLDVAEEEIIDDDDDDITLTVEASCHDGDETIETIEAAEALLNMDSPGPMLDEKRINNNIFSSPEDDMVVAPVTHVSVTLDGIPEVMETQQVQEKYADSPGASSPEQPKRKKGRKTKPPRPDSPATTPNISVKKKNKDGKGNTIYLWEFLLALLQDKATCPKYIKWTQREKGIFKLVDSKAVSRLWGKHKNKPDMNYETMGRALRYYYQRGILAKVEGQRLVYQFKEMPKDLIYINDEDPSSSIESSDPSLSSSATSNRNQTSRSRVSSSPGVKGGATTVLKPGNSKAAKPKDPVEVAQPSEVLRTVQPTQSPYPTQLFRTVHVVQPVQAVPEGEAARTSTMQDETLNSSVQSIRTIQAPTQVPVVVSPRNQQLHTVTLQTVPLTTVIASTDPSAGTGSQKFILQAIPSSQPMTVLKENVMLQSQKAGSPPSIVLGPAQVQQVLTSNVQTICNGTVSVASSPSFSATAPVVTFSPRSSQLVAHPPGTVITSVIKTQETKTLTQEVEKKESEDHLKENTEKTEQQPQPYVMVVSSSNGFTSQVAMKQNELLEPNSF
Procedure, shortened: as §1

EHF = target: T4, EHF (Homo sapiens, UniProt Q9NZC4 1-300); details: protein: recombinant; tags: N-terminal GST; dsDNA, one strand shown
T4 sequence: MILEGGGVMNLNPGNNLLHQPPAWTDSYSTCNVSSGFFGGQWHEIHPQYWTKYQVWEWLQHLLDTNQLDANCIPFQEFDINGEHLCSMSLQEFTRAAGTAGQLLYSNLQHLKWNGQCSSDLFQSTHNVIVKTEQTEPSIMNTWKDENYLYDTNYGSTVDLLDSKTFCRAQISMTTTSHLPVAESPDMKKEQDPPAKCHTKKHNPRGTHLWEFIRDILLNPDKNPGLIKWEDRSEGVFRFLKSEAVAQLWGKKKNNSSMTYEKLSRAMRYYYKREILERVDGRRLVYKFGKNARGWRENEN
Procedure, shortened: as §1

SPI1 = SPI1 (Homo sapiens, UniProt P17947 1-270); details: protein: recombinant; tags: N-terminal GST; dsDNA, one strand shown
Procedure, shortened: as §1

SPIB = SPIB (Homo sapiens, UniProt Q01892 1-262); details: protein: recombinant; tags: N-terminal GST; dsDNA, one strand shown
Chain of SPIB (Q01892 whole entry): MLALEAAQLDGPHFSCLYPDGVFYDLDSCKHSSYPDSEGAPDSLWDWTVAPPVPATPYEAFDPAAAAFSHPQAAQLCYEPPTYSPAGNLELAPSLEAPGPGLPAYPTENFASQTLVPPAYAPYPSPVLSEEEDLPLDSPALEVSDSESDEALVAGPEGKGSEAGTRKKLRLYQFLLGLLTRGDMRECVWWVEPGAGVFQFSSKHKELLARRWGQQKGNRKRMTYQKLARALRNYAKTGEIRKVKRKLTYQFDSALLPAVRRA
Procedure, shortened: as §1

ELK3 = target: T5, ELK3 (Homo sapiens, UniProt P41970 1-407); details: protein: recombinant; tags: N-terminal GST; dsDNA, one strand shown
T5 sequence: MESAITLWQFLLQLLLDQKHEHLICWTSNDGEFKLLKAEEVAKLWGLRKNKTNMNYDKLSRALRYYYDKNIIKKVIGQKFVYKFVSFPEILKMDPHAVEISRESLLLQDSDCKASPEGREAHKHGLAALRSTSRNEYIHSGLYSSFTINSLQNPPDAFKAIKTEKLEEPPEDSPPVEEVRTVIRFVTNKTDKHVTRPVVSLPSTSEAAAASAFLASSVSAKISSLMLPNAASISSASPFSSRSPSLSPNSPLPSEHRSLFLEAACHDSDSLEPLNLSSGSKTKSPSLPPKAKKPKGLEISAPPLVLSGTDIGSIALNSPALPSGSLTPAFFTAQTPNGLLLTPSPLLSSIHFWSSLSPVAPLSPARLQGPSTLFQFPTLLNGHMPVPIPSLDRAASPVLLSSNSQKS
Procedure, shortened: as §1

FEV = target: T6, FEV (Homo sapiens, UniProt Q99581 1-238); details: protein: recombinant; tags: N-terminal GST; dsDNA, one strand shown
T6 sequence: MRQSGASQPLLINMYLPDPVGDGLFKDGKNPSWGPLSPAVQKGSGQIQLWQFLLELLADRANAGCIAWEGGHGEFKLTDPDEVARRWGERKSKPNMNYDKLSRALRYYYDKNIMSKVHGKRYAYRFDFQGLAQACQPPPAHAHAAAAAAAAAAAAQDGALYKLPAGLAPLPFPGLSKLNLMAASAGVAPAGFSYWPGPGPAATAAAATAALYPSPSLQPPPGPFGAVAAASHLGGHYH
Procedure, shortened: as §1

ETV5 = ETV5 (Homo sapiens, UniProt P41161 1-510); details: protein: recombinant; tags: N-terminal GST; dsDNA, one strand shown
Chain of ETV5 (P41161 whole entry): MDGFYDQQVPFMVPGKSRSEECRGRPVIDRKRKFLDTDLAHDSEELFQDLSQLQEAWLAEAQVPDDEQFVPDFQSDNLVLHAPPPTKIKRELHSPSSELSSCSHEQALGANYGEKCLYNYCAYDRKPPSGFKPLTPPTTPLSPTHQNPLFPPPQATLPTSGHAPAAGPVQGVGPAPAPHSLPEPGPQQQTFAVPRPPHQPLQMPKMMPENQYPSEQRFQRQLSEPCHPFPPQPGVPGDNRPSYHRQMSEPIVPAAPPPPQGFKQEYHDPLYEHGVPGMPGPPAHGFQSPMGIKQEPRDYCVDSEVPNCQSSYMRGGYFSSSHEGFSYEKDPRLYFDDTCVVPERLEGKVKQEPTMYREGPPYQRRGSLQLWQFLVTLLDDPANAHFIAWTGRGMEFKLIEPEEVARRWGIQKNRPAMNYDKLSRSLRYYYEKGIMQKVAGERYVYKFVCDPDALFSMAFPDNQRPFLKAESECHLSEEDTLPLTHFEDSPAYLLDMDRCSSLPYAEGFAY
Procedure, shortened: as §1

HSF1 = HSF1 (Homo sapiens, UniProt Q00613 1-529); details: protein: recombinant; tags: N-terminal GST; chain copies: 3; dsDNA, one strand shown
Chain of HSF1 (Q00613 whole entry): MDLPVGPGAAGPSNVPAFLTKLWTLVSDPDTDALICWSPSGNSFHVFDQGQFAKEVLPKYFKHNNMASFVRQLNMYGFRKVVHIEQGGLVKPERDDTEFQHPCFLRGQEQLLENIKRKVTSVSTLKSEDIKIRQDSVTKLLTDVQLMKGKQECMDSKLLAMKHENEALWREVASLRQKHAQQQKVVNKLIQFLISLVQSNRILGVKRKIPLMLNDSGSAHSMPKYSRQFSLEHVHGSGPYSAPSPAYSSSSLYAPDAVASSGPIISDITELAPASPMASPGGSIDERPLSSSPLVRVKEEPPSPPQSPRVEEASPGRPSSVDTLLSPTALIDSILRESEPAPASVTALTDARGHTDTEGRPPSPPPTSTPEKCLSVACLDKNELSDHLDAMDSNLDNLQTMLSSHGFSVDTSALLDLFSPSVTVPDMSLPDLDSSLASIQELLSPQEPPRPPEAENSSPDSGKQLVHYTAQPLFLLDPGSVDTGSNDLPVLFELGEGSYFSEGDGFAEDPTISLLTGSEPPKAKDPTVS
Procedure, shortened: as §1

ELF4 = ELF4 (Homo sapiens, UniProt Q99607 1-663); details: protein: recombinant; tags: N-terminal GST; dsDNA, one strand shown
Chain of ELF4 (Q99607 whole entry): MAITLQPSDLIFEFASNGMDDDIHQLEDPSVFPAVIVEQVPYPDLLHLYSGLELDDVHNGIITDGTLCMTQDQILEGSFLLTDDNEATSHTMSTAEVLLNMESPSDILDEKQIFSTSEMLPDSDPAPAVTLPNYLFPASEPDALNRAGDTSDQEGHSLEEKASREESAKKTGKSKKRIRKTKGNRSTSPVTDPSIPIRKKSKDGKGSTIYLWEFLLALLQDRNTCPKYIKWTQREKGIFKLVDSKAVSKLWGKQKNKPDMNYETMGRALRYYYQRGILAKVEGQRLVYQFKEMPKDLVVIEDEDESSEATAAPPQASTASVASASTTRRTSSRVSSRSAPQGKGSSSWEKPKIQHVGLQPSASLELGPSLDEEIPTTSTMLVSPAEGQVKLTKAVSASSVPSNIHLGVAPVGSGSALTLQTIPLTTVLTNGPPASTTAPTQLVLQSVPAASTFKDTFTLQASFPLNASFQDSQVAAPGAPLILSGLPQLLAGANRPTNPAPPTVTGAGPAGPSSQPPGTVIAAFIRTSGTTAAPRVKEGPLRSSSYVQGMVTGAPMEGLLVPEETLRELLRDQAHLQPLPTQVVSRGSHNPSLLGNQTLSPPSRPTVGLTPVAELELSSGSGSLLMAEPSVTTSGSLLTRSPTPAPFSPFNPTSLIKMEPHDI
Procedure, shortened: as §1

ELK4 = target: T7, ELK4 (Homo sapiens, UniProt P28324-2 1-405); details: protein: recombinant; tags: N-terminal GST; dsDNA, one strand shown
T7 sequence: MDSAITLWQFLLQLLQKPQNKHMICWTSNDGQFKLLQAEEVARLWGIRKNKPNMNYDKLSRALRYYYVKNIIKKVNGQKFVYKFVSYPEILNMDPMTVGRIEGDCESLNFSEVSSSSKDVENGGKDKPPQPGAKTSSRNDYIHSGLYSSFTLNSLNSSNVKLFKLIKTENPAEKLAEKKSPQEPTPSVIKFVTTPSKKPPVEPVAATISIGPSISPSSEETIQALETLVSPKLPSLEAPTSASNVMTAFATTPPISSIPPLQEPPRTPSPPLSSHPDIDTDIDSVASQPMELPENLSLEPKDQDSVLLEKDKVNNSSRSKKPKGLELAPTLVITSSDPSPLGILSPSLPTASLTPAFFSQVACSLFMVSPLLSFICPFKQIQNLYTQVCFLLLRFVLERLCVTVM
Procedure, shortened: as §1

ETV2 = target: T8, ETV2 (Homo sapiens, UniProt O00321 1-342); details: protein: recombinant; tags: N-terminal GST; dsDNA, one strand shown
T8 sequence: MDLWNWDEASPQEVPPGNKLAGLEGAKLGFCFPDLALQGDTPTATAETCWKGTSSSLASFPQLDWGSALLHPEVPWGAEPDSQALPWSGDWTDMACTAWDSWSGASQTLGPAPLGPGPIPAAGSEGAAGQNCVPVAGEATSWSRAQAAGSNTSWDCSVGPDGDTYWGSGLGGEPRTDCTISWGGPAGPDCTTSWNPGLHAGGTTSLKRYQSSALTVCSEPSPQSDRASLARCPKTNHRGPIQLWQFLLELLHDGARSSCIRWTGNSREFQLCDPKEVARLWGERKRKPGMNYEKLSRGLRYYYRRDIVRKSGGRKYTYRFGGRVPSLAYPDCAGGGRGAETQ
Procedure, shortened: as §1

ELF3 = target: T9, ELF3 (Homo sapiens, UniProt P78545 1-371); details: protein: recombinant; tags: N-terminal GST; dsDNA, one strand shown
T9 sequence: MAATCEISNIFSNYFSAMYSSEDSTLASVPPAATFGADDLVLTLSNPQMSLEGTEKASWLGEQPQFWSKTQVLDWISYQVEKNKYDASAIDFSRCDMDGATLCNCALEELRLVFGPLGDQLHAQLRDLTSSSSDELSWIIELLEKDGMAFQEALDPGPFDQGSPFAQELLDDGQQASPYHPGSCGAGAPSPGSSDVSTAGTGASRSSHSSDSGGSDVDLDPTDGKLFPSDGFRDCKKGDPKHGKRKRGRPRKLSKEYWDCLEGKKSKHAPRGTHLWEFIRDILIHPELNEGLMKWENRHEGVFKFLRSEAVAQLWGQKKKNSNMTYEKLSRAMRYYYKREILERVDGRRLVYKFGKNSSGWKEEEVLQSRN
Procedure, shortened: as §1

CRX = CRX (Homo sapiens, UniProt O43186 1-299); details: protein: recombinant; tags: N-terminal GST; dsDNA, one strand shown
Chain of CRX (O43186 whole entry): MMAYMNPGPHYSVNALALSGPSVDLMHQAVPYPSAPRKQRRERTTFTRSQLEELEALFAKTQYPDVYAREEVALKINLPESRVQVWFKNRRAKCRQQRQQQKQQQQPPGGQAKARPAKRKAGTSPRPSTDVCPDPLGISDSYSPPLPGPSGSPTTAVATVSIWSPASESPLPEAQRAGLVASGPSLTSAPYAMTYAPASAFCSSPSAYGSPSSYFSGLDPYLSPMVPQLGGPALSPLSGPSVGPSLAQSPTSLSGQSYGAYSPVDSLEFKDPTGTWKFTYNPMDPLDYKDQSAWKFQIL
Procedure, shortened: as §1

ETV1 = ETV1 (Homo sapiens, UniProt P50549 1-477); details: protein: recombinant; tags: N-terminal GST; dsDNA, one strand shown
Chain of ETV1 (P50549 whole entry): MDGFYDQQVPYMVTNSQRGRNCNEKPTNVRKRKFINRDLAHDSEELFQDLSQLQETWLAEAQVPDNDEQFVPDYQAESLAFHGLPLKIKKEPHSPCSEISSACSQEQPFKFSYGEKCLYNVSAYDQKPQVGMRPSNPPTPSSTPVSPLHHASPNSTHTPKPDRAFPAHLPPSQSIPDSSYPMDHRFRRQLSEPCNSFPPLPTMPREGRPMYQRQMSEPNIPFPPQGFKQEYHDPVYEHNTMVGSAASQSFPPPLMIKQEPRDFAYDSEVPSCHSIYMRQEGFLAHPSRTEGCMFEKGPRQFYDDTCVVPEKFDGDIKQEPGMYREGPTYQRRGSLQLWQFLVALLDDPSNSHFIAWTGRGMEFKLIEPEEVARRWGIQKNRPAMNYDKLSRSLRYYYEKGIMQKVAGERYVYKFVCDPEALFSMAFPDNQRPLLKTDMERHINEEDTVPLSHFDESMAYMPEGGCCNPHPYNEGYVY
Procedure, shortened: as §1

Sequence | binding signal (FLI1) | binding signal (ELK1) | binding signal (ERG) | binding signal (ELF1) | binding signal (EHF) | binding signal (SPI1) | binding signal (SPIB) | binding signal (ELK3) | binding signal (FEV) | binding signal (ETV5) | binding signal (HSF1) | binding signal (ELF4) | binding signal (ELK4) | binding signal (ETV2) | binding signal (ELF3) | binding signal (CRX) | binding signal (ETV1)
TAACAG | 1.06 fold enrichment (6-mer frequency, TF over GST control) | 1.05 fold enrichment (6-mer frequency, TF over GST control) | 1.01 fold enrichment (6-mer frequency, TF over GST control) | 1.09 fold enrichment (6-mer frequency, TF over GST control) | 1.07 fold enrichment (6-mer frequency, TF over GST control) | 1.11 fold enrichment (6-mer frequency, TF over GST control) | 1.09 fold enrichment (6-mer frequency, TF over GST control) | 1.07 fold enrichment (6-mer frequency, TF over GST control) | 1.05 fold enrichment (6-mer frequency, TF over GST control) | 1.04 fold enrichment (6-mer frequency, TF over GST control) | 1.02 fold enrichment (6-mer frequency, TF over GST control) | 1.09 fold enrichment (6-mer frequency, TF over GST control) | 1.12 fold enrichment (6-mer frequency, TF over GST control) | 1.02 fold enrichment (6-mer frequency, TF over GST control) | 1.09 fold enrichment (6-mer frequency, TF over GST control) | 1.3 fold enrichment (6-mer frequency, TF over GST control) | 1.09 fold enrichment (6-mer frequency, TF over GST control)
ACATCG | 1.03 fold enrichment (6-mer frequency, TF over GST control) | 1.01 fold enrichment (6-mer frequency, TF over GST control) |  | 1.06 fold enrichment (6-mer frequency, TF over GST control) | 1.15 fold enrichment (6-mer frequency, TF over GST control) | 1.03 fold enrichment (6-mer frequency, TF over GST control) | 1.1 fold enrichment (6-mer frequency, TF over GST control) | 1.09 fold enrichment (6-mer frequency, TF over GST control) | 1.01 fold enrichment (6-mer frequency, TF over GST control) | 1.04 fold enrichment (6-mer frequency, TF over GST control) | 1.01 fold enrichment (6-mer frequency, TF over GST control) | 1.09 fold enrichment (6-mer frequency, TF over GST control) | 1.13 fold enrichment (6-mer frequency, TF over GST control) |  | 1.04 fold enrichment (6-mer frequency, TF over GST control) |  | 
